Reference: PubChem BioAssay (NCI)
Where “and” joins values, the source holds several entries; their conditions need not be identical. Identical values can stand only once. This is part of a sample that, as a whole, favours compounds with a hit. Of some 83,000 tested, about 20% had one in any assay.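 Compound tested at a single concentration for 48 hours in 96-well plates; a percent growth value below 10 was scored as active.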 Calls of active or inactive are those of the source.

test system: SNB-75 CNS; assay: NCI-60 one-dose screen, 48 h (100 = growth as untreated, 0 = no growth, -100 = all killed); conditions: 10 µM
Protocol: Growth inhibition of the SNB-75 human tumor cell line is measured as a screen for anti-cancer activity. Cells are grown in 96 well plates and exposed to the test compound for 48 hours. Compounds are tested at a single concentration, which is 10^-5 M for most compounds. The reported endpoint is percent growth (GI% or GIPRCNT), where numbers from 0 - 100% represent growth inhibition, and numbers from -100% - 0 represent cell death. For example, a value of 40 represents 60% growth inhibition. A value of 0 means no net growth occurred over the course of the experiment. A value of -40 indicates 40% of cells at the beginning of the experiment died by the end of the experiment. A value of -100 means all cells are dead at the end of the experiment.
NCI-60 Human Tumor Cell Lines Screen was performed using the standard one-dose NCI protocol, which is described in more detail at https://dtp.cancer.gov/discovery_development/nci-60/default.htm.
Compounds with GIPRCNT values below 10 were considered active. Activity score was based on GIPRCNT using the following formula: […]
Score is 0 for GIPRCNT values of 100 or above, 50 for GIPRCNT values of 0, and 100 for GIPRCNT values of -100.

SMILES	growth
S=c1nc[nH]c2nc[nH]c12	55.9% (inactive)

same assay, conditions: 10 µM unless noted

SMILES	growth
O=COCCCc1ccccc1	109% (inactive)
O=S(=O)(O)c1ccc2cc(O)ccc2c1	93.6% (inactive)
O=C(N=C1C(=O)C2(CCCCC2)C2(N=C(c3ccccc3)OC2=O)C12CCCCC2)c1ccccc1 (stereo not given)	85.2% (inactive)
CC(=O)/C(N=Nc1ccc(S(=O)(=O)c2ccc(N=N/C(C(C)=O)=C(/C)O)cc2)cc1)=C(\C)O	97.7% (inactive)
COC1C(OC(N)=O)C(O)C(Oc2ccc3c(O)c(NC(=O)c4ccc(O)c(CC=C(C)C)c4)c(=O)oc3c2C)OC1(C)C (stereo not given)	28.8% (inactive) and 77.2% (inactive)
CCOC(=O)c1ccncc1	108% (inactive)
COC(=O)c1nc(=S)[nH]c(C(=O)OC)c1C(=O)c1ccc(OC)cc1	101% (inactive)
N=C(N)N1CCc2ccccc2C1	98% (inactive) and 109% (inactive)
O=[N+]([O-])c1ccc(NC(c2ccccc2)c2ccc3cccnc3c2O)cc1 (stereo not given)	47.3% (inactive)
Nc1ccccc1SC1CC(=O)N(c2ccc(I)cc2)C1=O (stereo not given)	79.8% (inactive)
O=C1CCC(=O)N1CC1CC2CCC1C2 (stereo not given)	87.2% (inactive) and 73.1% (inactive)
CCOCCC(=O)O	93.3% (inactive)
Cc1cc(Cl)nc(Nc2ccccc2)n1	96.2% (inactive)
CC(=O)c1cccc(OC(=O)c2ccccc2)c1	101% (inactive)
OCCCc1ccccc1	88.7% (inactive)
Cc1nc2c(=O)[nH]c(=S)[nH]c2[nH]c1=O	97.4% (inactive) and 84.1% (inactive)
CS(=O)(=O)OCC1NC(=O)C(COS(C)(=O)=O)NC1=O (stereo not given)	56.5% (inactive) and 100% (inactive)
O=C1c2ccccc2CN1c1ccccc1	102% (inactive)
CCOC(=O)c1csc(N)n1	84.5% (inactive) and 86% (inactive)

SMILES	growth
Cc1cc(-c2ccc(N=Nc3c(C)nn(-c4ccc(S(=O)(=O)O)cc4)c3O)c(C)c2)ccc1N=Nc1ccc(O)c(C(=O)O)c1	99.9% (inactive)
N#Cc1c[nH]n2ccnc12	103% (inactive)
O=C(Nc1ccccc1)OCC(CN1CCCCC1)OC(=O)Nc1ccccc1 (stereo not given)	56.4% (inactive) and 80.6% (inactive)
S=c1nn[nH]n1C1CCCCC1	95.2% (inactive)
Cc1cnc(N)s1	71.5% (inactive)
CC1CCC(=O)N1c1ccc(N)cc1 (stereo not given)	97.4% (inactive)
CC(C)(C)OC(=O)CC1(O)CCCCC1	90.8% (inactive)
CCNC1=CC(=O)c2ncccc2C1=O	-91% (active)
OCc1cccc(F)c1	102% (inactive)
COc1ccc(-n2[nH]c3c(cnc4ccccc43)c2=O)cc1	98.1% (inactive)
O=c1[nH]c(=O)n(C2OC(CO)C(O)C2O)cc1I (stereo not given)	91.6% (inactive) and 87.6% (inactive)
COC(=O)CCOc1ccccc1	61.1% (inactive)
CCC(C)NC(=O)c1ccccc1C (stereo not given)	76.8% (inactive)
OCc1ccccc1F	126% (inactive)
CC(C)(C)OC(=O)NCCc1ccc(N)cc1	87.6% (inactive)
CCCCCc1cc[n+](CC(=O)c2ccccc2)cc1	92.6% (inactive)
O=C1C=CC[C@H](/C=C/c2ccccc2)O1	53.8% (inactive) and 70.9% (inactive)
O=c1[nH]c(=O)c2[nH]c(=O)[nH]c2[nH]1	89.8% (inactive)
CC(=O)Oc1cc(C(C)C)c(OCCN(C)C)cc1C	102% (inactive) and 89.9% (inactive)

same assay, conditions: 50 µM

SMILES	growth
S=c1nc[nH]c2nc[nH]c12	43.7% (inactive)
